# Counter-ions that a name gives are not always drawn. A number with no mark means an inactive call.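 How the source made its calls: active = normalised median growth AUC below 0.1 of DMSO control; inactive = AUC 0.1 or higher.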
# Legend:
# Assay in all cases: growth AUC normalised to DMSO control (median) (fraction of control); higher = less growth inhibition, active = hit call of the paper
# Settings in all cases: 20 µM
# P. vulgatus RND KO = test system: P. vulgatus RND KO
# Procedure, shortened: (§1)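 In 96-well plates of mGAM seeded at OD578 0.01, strains that had been passaged twice overnight without oxygen were exposed to approved-drug library compounds at 20 μM with 1% DMSO. Hourly OD578 readings were taken for 24 h in an anaerobic incubator. The trapezoidal-rule area under the curve, with curves truncated at entry into stationary phase, was expressed relative to same-plate vehicle wells as the median of three biological replicates.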
# P. vulgatus WT = test system: P. vulgatus WT
# Procedure, shortened: as §1
# [1] = test system: S. enterica typhimurium WT
# Procedure, shortened: as §1
# [2] = test system: S. enterica typhimurium tolC KO
# Procedure, shortened: as §1
# 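Further: active when median AUC fell below 0.1.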
SMILES,growth AUC normalised to DMSO control (P. vulgatus RND KO),growth AUC normalised to DMSO control (P. vulgatus WT),growth AUC normalised to DMSO control [1],growth AUC normalised to DMSO control [2]
O=C1[C@H]2CCCC[C@H]2C(=O)N1CCCCN1CCN(c2nsc3ccccc23)CC1 [Perospirone hydrochloride],0.997,0.986,0.998,0.98
Cn1cc(C(=O)[C@@H]2CCc3[nH]cnc3C2)c2ccccc21 [Ramosetron hydrochloride],0.999,0.997,0.995,0.975
CC(=O)Oc1ccccc1C(=O)Nc1ncc([N+](=O)[O-])s1 [Nitazoxanide],0.0128 (active),0.0145 (active),0.922,0.414
CCC(=O)O[C@@H]1CC(=O)O[C@H](C)C/C=C/C=C/[C@H](O)[C@H](C)C[C@H](CC=O)[C@H](O[C@@H]2O[C@H](C)[C@@H](O[C@H]3C[C@@](C)(O)[C@@H](OC(=O)CC)[C@H](C)O3)[C@H](N(C)C)[C@H]2O)[C@H]1OC [Midecamycin],0.00894 (active),0.0119 (active),0.998,0.0799 (active)
CCOC(=O)[C@H](CCc1ccccc1)N[C@@H](C)C(=O)N1[C@H](C(=O)O)C[C@H]2CCCC[C@@H]21 [Trandolapril],0.986,0.992,1.01,0.998
CC(C)Nc1cccnc1N1CCN(C(=O)c2cc3cc(NS(C)(=O)=O)ccc3[nH]2)CC1 [Delavirdine],1.02,1.07,1.02,0.98
O=C1CN2Cc3c(ccc(Cl)c3Cl)N=C2N1 [Anagrelide],1.01,0.996,0.994,0.957
CCCc1c2oc(C(=O)O)cc(=O)c2cc2c(=O)cc(C(=O)O)n(CC)c12 [Nedocromil sodium],1.02,1.03,0.992,0.995
Cc1nc2n(c(=O)c1CCN1CCC(c3noc4cc(F)ccc34)CC1)CCCC2O (stereo not drawn) [Paliperidone],0.976,0.958,0.997,0.985
CCCC(=O)OCOC(=O)C1=C(C)NC(C)=C(C(=O)OC)C1c1cccc(Cl)c1Cl (stereo not drawn) [Clevidipine],0.986,0.992,0.98,1
OC[C@H]1O[C@H](O[C@H]2O[C@H](CO)[C@@H](O)[C@H](O)[C@H]2O)[C@H](O)[C@@H](O)[C@@H]1O [Trehalose dihydrate],1,1,1.01,1.01
CCOC(=O)[C@H](CCc1ccccc1)N[C@@H](C)C(=O)N(CC(=O)O)C1Cc2ccccc2C1 [Delapril Hydrochloride],1,0.999,1,0.987
CN(C)CCc1c[nH]c2ccc(Cn3cncn3)cc12 [Rizatriptan benzoate],1.02,1.03,1,0.994
COc1ccc(-c2noc(CC(=O)O)c2-c2ccc(OC)cc2)cc1 [Mofezolac],0.999,1.03,1.01,0.998
CCCCNC(=N)NC(=N)N [Buformin],1.04,1.06,1.02,0.991
CC(C(=O)O)c1ccc(N2CC=CC2)c(Cl)c1 (stereo not drawn) [Pirprofen],1.08,1.06,1,1
Cc1cn(-c2cc(NC(=O)c3ccc(C)c(Nc4nccc(-c5cccnc5)n4)c3)cc(C(F)(F)F)c2)cn1 [Nilotinib],1.03,1.05,0.994,0.984
O=C(NCCCN1CCOCC1)c1ccc(Cl)cc1 [Eprobemide],1.04,1.03,1.01,1
CC(=O)OC(C)OC(=O)C(C)c1ccc(-c2ccccc2)c(F)c1 (stereo not drawn) [Flurbiprofen axetil],1.09,1.1,1.01,0.856
Oc1ccc(C2CNCCc3c2cc(O)c(O)c3Cl)cc1 (stereo not drawn) [Fenoldopam],0.995,0.992,0.985,0.978
CCN1CCN(Cc2ccc(Nc3ncc(F)c(-c4cc(F)c5nc(C)n(C(C)C)c5c4)n3)nc2)CC1 [Abemaciclib],0.994,0.961,1,0.909

SMILES,growth AUC normalised to DMSO control (P. vulgatus RND KO),growth AUC normalised to DMSO control (P. vulgatus WT),growth AUC normalised to DMSO control [1],growth AUC normalised to DMSO control [2]
O=c1[nH]cnc2c1ncn2[C@@H]1O[C@H](CO)[C@@H](O)[C@H]1O [Inosine],1.01,1.04,0.991,1.01
CCCN1CCCC[C@H]1C(=O)Nc1c(C)cccc1C [Ropivacaine hydrochloride],1.02,1.03,0.997,1
C/C(=C\C(=O)OCCCCCCCCC(=O)O)C[C@@H]1OC[C@H](C[C@@H]2O[C@H]2[C@@H](C)[C@H](C)O)[C@@H](O)[C@H]1O [Mupirocin],1,1.04,0.403,0.0105 (active)
CS(=O)(=O)CCNCc1ccc(-c2ccc3ncnc(Nc4ccc(OCc5cccc(F)c5)c(Cl)c4)c3c2)o1 [Lapatinib],1.03,1.03,1,0.99
CC[C@H](C)[C@H](NC(=O)[C@H](Cc1ccc(O)cc1)NC(=O)[C@@H](NC(=O)[C@H](CCCN=C(N)N)NC(=O)[C@@H](N)CC(=O)O)C(C)C)C(=O)N[C@@H](Cc1cnc[nH]1)C(=O)N1CCC[C@H]1C(=O)N[C@@H](Cc1ccccc1)C(=O)O [Angiotensin II (Human) Trifluoroacetic acid salt],1.1,1.1,0.997,1.02
O=C(Oc1ccccc1)c1ccccc1O [Phenyl salicylate],1.03,1.06,1.01,0.975
CC(=O)Oc1cc2c(s1)CCN(C(C(=O)C1CC1)c1ccccc1F)C2 (stereo not drawn) [Prasugrel],1.06,1.07,1.03,1.01
NC(N)=Nc1nc(CSCCN/C=N/S(=O)(=O)c2ccc(Br)cc2)cs1 [Ebrotidine],0.995,1.01,0.998,0.987
CC(C)(C)NCC(O)CSc1nc(-c2ccc(C(N)=O)s2)cs1 (stereo not drawn) [Arotinolol hydrochloride],1.02,1,0.996,1.01
Nc1cc(C(Cl)=C(Cl)Cl)c(S(N)(=O)=O)cc1S(N)(=O)=O [Clorsulon],1.02,0.998,1,0.999
CC(=O)Nc1cccc(O)c1 [Metacetamol],1,1.01,1,0.987
COc1c(-c2ccc3cc(NS(C)(=O)=O)ccc3c2)cc(-n2ccc(=O)[nH]c2=O)cc1C(C)(C)C [Dasabuvir],0.831,0.827,1,0.94
CCOCC(O)COc1ccc(NC(=O)CC[S+](C)C)cc1 (stereo not drawn) [Suplatast Tosylate],0.998,1.01,1,1
O=C(O)C[C@H](O)C[C@H](O)/C=C/c1c(C2CC2)nc2ccccc2c1-c1ccc(F)cc1 [Pitavastatin calcium],0.983,1,1.01,0.999
C=CC[C@@H]1/C=C(\C)C[C@H](C)C[C@H](OC)[C@H]2O[C@@](O)(C(=O)C(=O)N3CCCC[C@H]3C(=O)O[C@H](/C(C)=C/[C@@H]3CC[C@@H](O)[C@H](OC)C3)[C@H](C)[C@@H](O)CC1=O)[C@H](C)C[C@@H]2OC [Tacrolimus Monohydrate],1,1.03,0.998,1.04
CCCCc1ncc(/C=C(\Cc2cccs2)C(=O)O)n1Cc1ccc(C(=O)O)cc1 [Eprosartan mesylate],1.02,1.02,1.01,1
CCCCC(=O)N(Cc1ccc(-c2ccccc2-c2nnn[nH]2)cc1)[C@H](C(=O)O)C(C)C [Valsartan],1.04,1.02,1.02,1.02
C=CCOc1ccc(CC(=O)O)cc1Cl [Alclofenac],1.06,1.12,1,0.959
CCN1CCN(c2cc3c(cc2F)c(=O)c(C(=O)O)cn3C2CC2)CC1 [Enrofloxacin],0.0121 (active),0.0049 (active),0.00541 (active),0.00221 (active)
O=P(O)(O)C(O)(Cn1ccnc1)P(=O)(O)O [Zoledronic acid hydrate],0.972,0.988,1.01,0.994
CC1=NN(c2ccccc2)C(=O)C1 [Edaravone],0.998,1.01,1,0.982

# Source: the supplement of paper PMC12350171
